Results taken from PubChem BioAssay (NCATS).
Several values for one entry are separate records, joined by “and”; a condition that tells them apart may be missing. Equal entries are not always repeated. Inconclusive results are not listed. Activity calls are given as the source filed them. Unless noted, the call rests on the fitted dose curve.

Key:
[1] = target: Peroxisome proliferator-activated receptor gamma (Homo sapiens) (UniProt P37231); assay: qHTS assay for small molecule antagonists of peroxisome proliferator-activated receptor gamma signaling (AID 588537; active means well fitted inhibition curve with a large enough effect in the signal ratio, with a control signal flat, not every such curve was filed as active; the % refers to the signal ratio;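 further: reporter cells co-stimulated with 50 nM rosiglitazone agonist during compound treatment; % of control where 0% means no effect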)
Sequence of Peroxisome proliferator-activated receptor gamma (Homo sapiens) (P37231 whole entry, looked up): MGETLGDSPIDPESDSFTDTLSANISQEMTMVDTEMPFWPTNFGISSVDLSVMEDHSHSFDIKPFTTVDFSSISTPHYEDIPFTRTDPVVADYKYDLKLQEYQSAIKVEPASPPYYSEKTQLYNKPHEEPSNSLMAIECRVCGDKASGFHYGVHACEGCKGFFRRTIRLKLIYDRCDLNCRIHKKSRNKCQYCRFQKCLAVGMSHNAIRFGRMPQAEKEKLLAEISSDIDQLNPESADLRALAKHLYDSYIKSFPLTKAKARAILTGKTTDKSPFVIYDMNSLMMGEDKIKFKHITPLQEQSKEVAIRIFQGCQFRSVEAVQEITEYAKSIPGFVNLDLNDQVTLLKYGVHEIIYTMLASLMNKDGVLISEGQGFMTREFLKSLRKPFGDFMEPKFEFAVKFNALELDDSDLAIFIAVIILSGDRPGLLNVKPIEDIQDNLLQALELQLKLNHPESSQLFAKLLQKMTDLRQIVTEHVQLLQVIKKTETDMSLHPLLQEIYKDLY
Procedure, shortened: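 Cell-based beta-lactamase assay; GW9662 served as the antagonist control. Stimulation used rosiglitazone, final 50 nM, 16 h, 37 C.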

[2] = target: Vitamin D3 receptor (Homo sapiens) (UniProt P11473); assay: qHTS assay for small molecule antagonists of vitamin D receptor signaling (AID 588541);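 further: receptor activated by calcitriol during compound treatment; series mostly up to about 77 µM; on the % scale 0 is the no-effect control and ±100 the full control effect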
Sequence of Vitamin D3 receptor (Homo sapiens) (P11473 whole entry, looked up): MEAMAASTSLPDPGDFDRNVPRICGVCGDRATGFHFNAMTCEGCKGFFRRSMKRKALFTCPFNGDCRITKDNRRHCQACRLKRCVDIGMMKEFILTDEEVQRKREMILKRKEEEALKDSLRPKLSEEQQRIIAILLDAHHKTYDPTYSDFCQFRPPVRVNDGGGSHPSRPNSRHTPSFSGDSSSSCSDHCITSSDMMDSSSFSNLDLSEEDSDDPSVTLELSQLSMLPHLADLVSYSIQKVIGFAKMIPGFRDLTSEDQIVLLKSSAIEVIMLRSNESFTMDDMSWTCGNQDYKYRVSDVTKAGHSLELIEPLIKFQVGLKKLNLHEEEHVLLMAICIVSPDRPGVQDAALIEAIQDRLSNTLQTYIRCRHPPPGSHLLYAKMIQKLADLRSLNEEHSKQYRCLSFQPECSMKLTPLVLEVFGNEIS
Procedure, shortened: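 Antagonist-mode beta-lactamase reporter assay: HEK293T VDR-UAS-bla cells were exposed to titrated compound alongside 1-alpha,25-dihydroxyvitamin D3 at 3 nM final for 16 h. Values were normalized to the 50 nM agonist control and DMSO basal, with IC50 and efficacy from Hill equation fits.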

[3] = target: Vitamin D3 receptor (Homo sapiens) (UniProt P11473); assay: qHTS assay for small molecule agonists of vitamin D receptor signaling (AID 588543);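 further: 0% = DMSO basal and 100% = reference agonist control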
Procedure, shortened: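 Agonist-mode beta-lactamase reporter: HEK293T VDR-UAS-bla cells in charcoal-stripped 2% FBS, compound series 16 h 37 C, CCF4 2 h RT. EC50 from Hill fit, scaled against DMSO and 50 nM calcitriol control.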

[4] = qHTS assay for small molecule agonists of retinoid X receptor alpha signaling (AID 588544); details: HEK293T RXRa-UAS-bla, beta-lactamase reporter, 18 h; 530 nm emission
[5] = target: Retinoic acid receptor RXR-alpha (Homo sapiens) (UniProt P19793); assay: as above
Sequence of Retinoic acid receptor RXR-alpha (Homo sapiens) (P19793 whole entry, looked up): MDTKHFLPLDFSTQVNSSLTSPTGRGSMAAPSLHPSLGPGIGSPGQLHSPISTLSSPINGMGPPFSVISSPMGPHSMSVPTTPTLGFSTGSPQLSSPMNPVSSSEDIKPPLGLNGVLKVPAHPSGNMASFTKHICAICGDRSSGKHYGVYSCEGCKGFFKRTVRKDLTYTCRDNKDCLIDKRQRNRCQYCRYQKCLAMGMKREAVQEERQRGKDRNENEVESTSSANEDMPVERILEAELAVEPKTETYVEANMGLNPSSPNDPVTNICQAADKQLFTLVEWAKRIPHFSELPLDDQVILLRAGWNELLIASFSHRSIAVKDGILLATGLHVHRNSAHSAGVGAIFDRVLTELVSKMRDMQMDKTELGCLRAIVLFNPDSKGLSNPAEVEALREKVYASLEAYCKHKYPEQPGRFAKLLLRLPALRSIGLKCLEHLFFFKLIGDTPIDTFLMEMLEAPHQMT

[6] = qHTS assay for small molecule antagonists of retinoid X receptor alpha signaling (AID 588546; active means well fitted inhibition curve with a large enough effect in the signal ratio, with a control signal flat, not every such curve was filed as active; the % refers to the signal ratio;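 further: cells stimulated with 9-cis-retinoic acid as agonist; on the % scale 0 is the no-effect control and ±100 the full control effect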); details: HEK293T RXRa-UAS-bla, beta-lactamase ratio, antagonist mode; measured here: W530 green channel, cytotoxicity proxy
Procedure, shortened: (§1)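 Beta-lactamase reporter inhibition, read as CCF4 fluorescence ratio (ex 405, em 460/530 nm) after 2 h at RT. HEK293T UAS-bla cells, 2500/well, were stimulated with 9-cis-RA at 500 or 100 nM final alongside test compound for 18 h at 37 C.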

[7] = target: Retinoic acid receptor RXR-alpha (Homo sapiens) (UniProt P19793); assay: as above; details: HEK293T RXRa-UAS-bla, beta-lactamase ratio, antagonist mode
Procedure, shortened: as §1

[8] = target: Voltage-gated inwardly rectifying potassium channel KCNH2 (Homo sapiens) (UniProt Q12809); assay: qHTS Assay for Small Molecule Inhibitors of the Human hERG Channel Activity (AID 588834; active means well fitted inhibition curve with a large enough effect;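 further: top concentration of the series differs between compounds; on the % scale 0 is the no-effect control and ±100 the full control effect; lower thallium flux fluorescence means stronger hERG block; nearly all actives have a fitted effect of over 50% in size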)
Sequence of Voltage-gated inwardly rectifying potassium channel KCNH2 (Homo sapiens) (Q12809 whole entry, looked up): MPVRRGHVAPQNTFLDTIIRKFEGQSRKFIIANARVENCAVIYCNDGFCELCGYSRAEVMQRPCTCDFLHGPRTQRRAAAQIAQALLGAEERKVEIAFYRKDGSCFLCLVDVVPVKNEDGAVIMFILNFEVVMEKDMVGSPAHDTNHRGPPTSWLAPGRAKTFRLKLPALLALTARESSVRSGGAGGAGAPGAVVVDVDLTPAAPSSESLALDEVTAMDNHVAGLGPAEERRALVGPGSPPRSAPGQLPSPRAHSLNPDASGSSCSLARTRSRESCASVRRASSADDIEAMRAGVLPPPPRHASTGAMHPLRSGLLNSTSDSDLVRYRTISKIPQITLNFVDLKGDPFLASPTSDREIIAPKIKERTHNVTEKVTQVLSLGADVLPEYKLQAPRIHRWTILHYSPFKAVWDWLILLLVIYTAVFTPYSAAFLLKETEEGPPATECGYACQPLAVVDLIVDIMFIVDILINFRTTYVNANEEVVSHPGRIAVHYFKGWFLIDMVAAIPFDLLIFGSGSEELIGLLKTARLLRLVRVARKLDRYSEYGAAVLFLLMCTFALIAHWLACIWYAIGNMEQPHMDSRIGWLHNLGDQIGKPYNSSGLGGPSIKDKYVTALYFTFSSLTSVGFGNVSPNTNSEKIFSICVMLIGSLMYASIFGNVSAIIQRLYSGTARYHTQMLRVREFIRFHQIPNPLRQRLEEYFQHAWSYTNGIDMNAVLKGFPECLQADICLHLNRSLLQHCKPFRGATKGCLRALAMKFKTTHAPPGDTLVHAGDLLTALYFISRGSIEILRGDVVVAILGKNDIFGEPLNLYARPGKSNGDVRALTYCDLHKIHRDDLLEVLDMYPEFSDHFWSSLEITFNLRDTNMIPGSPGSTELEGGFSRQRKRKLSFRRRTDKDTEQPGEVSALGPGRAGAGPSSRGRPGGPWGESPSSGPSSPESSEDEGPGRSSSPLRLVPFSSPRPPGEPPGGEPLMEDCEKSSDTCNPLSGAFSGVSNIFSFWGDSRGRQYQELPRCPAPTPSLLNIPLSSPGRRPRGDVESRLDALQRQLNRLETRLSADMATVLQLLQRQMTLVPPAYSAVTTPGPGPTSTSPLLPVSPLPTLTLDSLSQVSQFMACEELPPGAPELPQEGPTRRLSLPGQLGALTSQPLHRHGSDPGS
Procedure, shortened: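 hERG block measured as reduced thallium-dye (FluxOR) fluorescence after stimulation buffer addition, read over 2 min. Cells were hERG-BacMam-transduced U2OS exposed to compound ~10 min […]; concentration-response fitted with Hill equation for AC50.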

[9] = target: Thyroid hormone receptor beta (Homo sapiens) (UniProt P10828); assay: qHTS assay for small molecule agonists of thyroid hormone receptor beta signaling (AID 588545)
Sequence of Thyroid hormone receptor beta (Homo sapiens) (P10828 whole entry, looked up): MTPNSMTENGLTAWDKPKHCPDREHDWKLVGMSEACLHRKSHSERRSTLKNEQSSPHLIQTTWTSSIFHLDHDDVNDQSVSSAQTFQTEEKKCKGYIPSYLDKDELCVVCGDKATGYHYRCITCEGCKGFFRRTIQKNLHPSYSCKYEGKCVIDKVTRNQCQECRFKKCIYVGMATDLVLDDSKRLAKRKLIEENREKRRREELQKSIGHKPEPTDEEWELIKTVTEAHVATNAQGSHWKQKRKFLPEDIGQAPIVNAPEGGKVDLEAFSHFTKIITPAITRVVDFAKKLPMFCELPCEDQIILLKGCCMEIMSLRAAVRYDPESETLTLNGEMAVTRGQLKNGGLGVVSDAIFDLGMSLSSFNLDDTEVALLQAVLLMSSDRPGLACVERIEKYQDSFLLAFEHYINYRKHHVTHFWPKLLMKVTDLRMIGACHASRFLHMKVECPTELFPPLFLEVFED
Procedure, shortened: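 In this cell-based screen, titrated compounds act on HEK 293 cells held in medium with 2% charcoal/dextran FBS, NEAA and pyruvate for 18 hrs at 37 C. Responses are expressed relative to T3 (10 nM) as 100% and basal DMSO as 0%.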

[10] = target: Thyroid hormone receptor beta (Homo sapiens) (UniProt P10828); assay: qHTS assay for small molecule antagonists of thyroid hormone receptor beta signaling (AID 588547; active means well fitted inhibition curve with a large enough effect in the signal ratio, with a control signal flat, not every such curve was filed as active; the % refers to the signal ratio;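 further: cells stimulated with 0.4 nM T3 agonist during compound exposure; series mostly up to about 77 µM; on the % scale 0 is the no-effect control and ±100 the full control effect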); details: TR-UAS-bla HEK293, beta-lactamase ratio, antagonist mode, 18 h
Procedure, shortened: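 Inhibition of T3-driven (0.4nM final) beta-lactamase reporter activity was measured over 0.59 nM to 92 uM compound after 18 h at 37 C. The cells were GripTite HEK293 TR-UAS-bla in charcoal/dextran-stripped serum, with CCF4 ratio read-out and IC50 from Hill fits.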

OCCOCCOCCO
-16.7% and -5.33%: max response [6]
-8.79% and -11.6%: max response [4]
inactive: outcome [1] | outcome [2] | outcome [3] | outcome [5] | max response [7] 0.587% and -7.45% | Potency [8]

CC[C@H]1OC(=O)[C@H](C)[C@@H](O[C@H]2C[C@@](C)(OC)[C@@H](O)[C@H](C)O2)[C@H](C)[C@@H](O[C@@H]2O[C@H](C)C[C@H](N(C)C)[C@H]2O)[C@](C)(O)C[C@@H](C)CN(C)[C@H](C)[C@@H](O)[C@]1(C)O
13.1%: max response [6]
inactive: outcome [1] | outcome [2] | outcome [3] | outcome [9] | max response [7] -8.56% | activity change % (negative = inhibition) [10] -2.15% | Potency [8]

CC(C)CCCCCCc1ccc(O)cc1
inactive: outcome [1] | outcome [2] | outcome [3] | outcome [9] | Potency [8]

CC(C)[C@@H]1CC[C@@H](C)C[C@H]1O
inactive: outcome [1] | outcome [2] | outcome [3] | outcome [5] | outcome [9] | Potency [8]
-16.2%: max response [4]

Nc1nccs1
inactive: outcome [2] | outcome [3] | outcome [5] | outcome [9] | max response [7] 4.13% | activity change % (negative = inhibition) [10] 8.98% | Potency [8]
-5.85%: max response [6]
-14.1%: max response [4]

Cc1ncc[nH]1
inactive: outcome [1] | outcome [2] | outcome [3] | outcome [5] | outcome [9] | max response [7] 11.5% | activity change % (negative = inhibition) [10] -11.5% | Potency [8]
5.14%: max response [4]
2.25%: max response [6]

CO/N=C(/C(=O)N[C@@H]1C(=O)N2C(C(=O)O)=C(COC(N)=O)CS[C@H]12)c1ccco1
inactive: outcome [2] | outcome [3] | outcome [5] | outcome [9] | max response [7] -5.55% | activity change % (negative = inhibition) [10] -0.0158% | Potency [8]
-14%: max response [4]
-0.122%: max response [6]

OCC(O)CO
-6.53% and 10.4%: max response [6]
inactive: outcome [1] | outcome [2] | outcome [3] | outcome [5] | outcome [9] | max response [7] 0.797% and 12.5% | activity change % (negative = inhibition) [10] -5.42% and 3.32% | Potency [8]
-13.7% and 0.479%: max response [4]
